Measurements published in PubChem BioAssay (NCATS).
Records with an inconclusive call do not appear. Active and inactive are the calls of the source. Unless noted, the call rests on the fitted dose curve; in most records, active means well fitted curve in the direction sought with a large enough effect; inconclusive means small, poorly fitted or top-dose-only effect, or another doubt; inactive means no such curve, though single readings can be large; an effect the other way counts as inactive or inconclusive.

Columns and labels:
[1] = P-glycoprotein substrates identified in KB-3-1 adenocarcinoma cell line, qHTS therapeutic library screen (AID 1346986); further: nearly all actives have a fitted effect of over 60% in size;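 further: potency means the concentration at half of the fitted maximal effect; potency is for cytotoxicity meaning loss of cell viability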
In short: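 KB-3-1 parental and colchicine-selected P-gp-overexpressing KB-8-5-11 cells (colchicine omitted during assay), 500 cells/well, dosed in dose-response for 72 h at 37 °C; CellTiter-Glo luminescence. Cytotoxic: curve class -1.1 to -2.4, max response >50%, AC50 < 10 uM.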

[2] = P-glycoprotein substrates identified in KB-8-5-11 adenocarcinoma cell line, qHTS therapeutic library screen (AID 1346987); further: nearly all actives have a fitted effect of over 65% in size; further: potency means the concentration at half of the fitted maximal effect
In short: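 Steps: plate 500 KB-8-5-11 cells/well in DMEM + 10% FCS (colchicine removed); pin compounds in dose-response; incubate 72 h, 37 degree C, 5% CO2; add CellTiter-Glo, 5 min; read luminescence.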

[3] = biological target: Calcium and integrin-binding protein 1 (Homo sapiens) (UniProt Q99828); test: Primary qHTS for Identification of Calcium Integrin Binding Protein 1 (CIB1) Competitor (AID 1508620);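 further: GST tagged CIB1 binding a fluorescein labelled alphaIIb integrin peptide tracer; top concentration of the series differs between compounds; on the % scale 0 is the no-effect control and ±100 the full control effect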
Calcium and integrin-binding protein 1 (Homo sapiens), sequence (Q99828 whole entry, looked up): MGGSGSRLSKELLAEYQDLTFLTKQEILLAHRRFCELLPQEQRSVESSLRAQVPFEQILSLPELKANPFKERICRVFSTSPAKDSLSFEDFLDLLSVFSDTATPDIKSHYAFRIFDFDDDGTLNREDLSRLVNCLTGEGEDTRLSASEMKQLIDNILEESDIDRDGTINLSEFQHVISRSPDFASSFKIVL
In short: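 Fluorescence polarization competition: GST-tagged CIB1 (1 uM final) preincubated with compound 15 min at room temperature, then FITC-labelled alphaIIb peptide (100 nM final) added. After 15 min at room temperature, polarization read at Ex 480/Em 540.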

[4] = biological target: Glutathione peroxidase 1 (Homo sapiens) (UniProt P07203); test: Primary qHTS Assay for Inhibitors of Recombinant Selenoprotein Glutathione Peroxidase 1 (GPX1) (AID 1845191); further: nearly all actives have a fitted effect of over 65% in size; further: potency means the concentration at half of the fitted maximal effect
Glutathione peroxidase 1 (Homo sapiens), sequence (P07203 whole entry, looked up): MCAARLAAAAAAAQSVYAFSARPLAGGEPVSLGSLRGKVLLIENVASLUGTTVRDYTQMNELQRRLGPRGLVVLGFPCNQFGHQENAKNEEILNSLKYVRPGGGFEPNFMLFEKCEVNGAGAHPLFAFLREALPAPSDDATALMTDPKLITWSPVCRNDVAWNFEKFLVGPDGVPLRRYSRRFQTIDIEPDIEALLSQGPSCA
In short: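 GR-coupled assay: compounds preincubated 30 min at room temperature with GPX1, then reaction started with CHP; final 10 nM GPX1, 1 mM GSH, 0.5 mM CHP, 0.5 mM NADPH, 100 nM GR, 0.01% BSA, pH 7.5 Tris buffer. NADPH fluorescence (340/450 nm) read at 0 and 15 min.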

[5] = qHTS to identify inhibitors of the type 1 interferon - major histocompatibility complex class I in skeletal muscle: primary screen against the NCATS Mechanism Interrogation Plate v5.0 (MIPE) Libary (AID 1347411);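 further: plate controls were vehicle for no effect and reference inhibitor for full effect; nearly all actives have a fitted effect of over 65% in size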
In short: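 Luminescence from HiBiT-tagged endogenous HLA-B*08:01 served as the MHC class I read-out. CRISPR-engineered C25cl48 human myoblasts received 4.0 ng/ml IFN-beta plus compound for 24 hrs, with an 11-point, 1:3 series topping at 46 uM final.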

[6] = Primary qHTS for inhibitors of nuclear receptor binding SET domain protein 2 (NSD2) in an isogenic RCH-ACV NSD2 p.E1099K mutant (9B) (AID 1645876); further: nearly all actives have a fitted effect of over 70% in size; further: potency means the concentration at half of the fitted maximal effect
[7] = Primary qHTS for inhibitors of nuclear receptor binding SET domain protein 2 (NSD2) in an RCH-ACV wild type WT cells (2C) (AID 1645877); further: nearly all actives have a fitted effect of over 70% in size; further: potency means the concentration at half of the fitted maximal effect
[8] = biological target: Phospholipid hydroperoxide glutathione peroxidase GPX4 (Homo sapiens) (UniProt P36969); test: Primary qHTS Assay for Inhibitors of Recombinant Selenoprotein Glutathione Peroxidase 4 (GPX4) (AID 1845192); settings: outcome: dose series up to 50 µM unless noted; further: nearly all actives have a fitted effect of over 65% in size
Phospholipid hydroperoxide glutathione peroxidase GPX4 (Homo sapiens), sequence (P36969 whole entry, looked up): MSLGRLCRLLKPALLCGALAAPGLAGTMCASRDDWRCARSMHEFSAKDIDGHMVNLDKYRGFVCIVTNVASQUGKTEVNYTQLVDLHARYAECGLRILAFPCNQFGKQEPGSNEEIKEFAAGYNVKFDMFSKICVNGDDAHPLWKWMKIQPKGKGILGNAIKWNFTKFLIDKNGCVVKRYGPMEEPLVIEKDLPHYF
In short: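 GR-coupled assay: recombinant GPX4 preincubated 30 min with compound at room temperature; final 200 nM GPX4, 1 mM GSH, 0.5 mM cumene hydroperoxide, 0.5 mM NADPH, 100 nM GR, 0.01% BSA, pH 7.5 Tris. NADPH fluorescence (340/450 nm) read at 0 and 15 min.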

[9] = qHTS drug screen for cell cycle checkpoint inhibitors in PARPi-resistant BRCA-mutant ovarian cancer cell lines. (AID 1963452; calls by dose curve); settings: PEO1/OlaR viability, CellTiter-Glo luminescence, 96 h, stronger effect = lower value
In short: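 PEO1, PEO4 and PEO1/OlaR ovarian cancer cells, 600 per well, exposed 96 h at 37C to a dilution series. Viability read by CellTiter-Glo luminescence, normalized to DMSO and empty wells; activity summarized as Z-AUC.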

[10] = qHTS for Inhibitors of Ubiquitin-specific Protease USP2a Using CHOP2 as the Reporter: K633 Counterscreen (AID 652168); further: series mostly up to about 57 µM; % of control where 0% means no effect
In short: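 Cell-free interference counterscreen without USP2a: compounds pinned into enzyme-free buffer (20 mM Tris pH 8, 2 mM beta-mercaptoethanol, 0.05% Chaps), then DiUb K48-4IQF substrate added (100 nM stock); fluorescence read kinetically, Ex 525/Em 598.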

[11] = qHTS for Inhibitors of Ubiquitin-specific Protease USP2a Using CHOP2 as the Reporter: Cytotox Assay (AID 652170);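 further: series mostly up to about 46 µM; plate controls were DMSO-treated cells for no effect and wells without cells for full effect; nearly all actives have a fitted effect of over 70% in size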
In short: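 HCT116 human colon cancer cells, 600 per well in DMEM with 10% FBS, exposed to compounds for 72 hr at 37 deg C. ATP measured by CellTiter-Glo luminescence, normalized to DMSO cells and no-cell background.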

[12] = biological target: Ubiquitin carboxyl-terminal hydrolase 2 (Homo sapiens) (UniProt O75604); test: qHTS for Inhibitors of Ubiquitin-specific Protease USP2a Using CHOP2 as the Reporter: K484 Substrate (AID 652173); settings: USP2 cleavage of DiUb K48 IQF substrate, fluorescence;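 further: cleavage of internally quenched K48 di-ubiquitin substrate measured as rising fluorescence over time; potency means the concentration at half of the fitted maximal effect; nearly all actives have a fitted effect of over 70% in size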
Ubiquitin carboxyl-terminal hydrolase 2 (Homo sapiens), sequence (O75604 whole entry, looked up): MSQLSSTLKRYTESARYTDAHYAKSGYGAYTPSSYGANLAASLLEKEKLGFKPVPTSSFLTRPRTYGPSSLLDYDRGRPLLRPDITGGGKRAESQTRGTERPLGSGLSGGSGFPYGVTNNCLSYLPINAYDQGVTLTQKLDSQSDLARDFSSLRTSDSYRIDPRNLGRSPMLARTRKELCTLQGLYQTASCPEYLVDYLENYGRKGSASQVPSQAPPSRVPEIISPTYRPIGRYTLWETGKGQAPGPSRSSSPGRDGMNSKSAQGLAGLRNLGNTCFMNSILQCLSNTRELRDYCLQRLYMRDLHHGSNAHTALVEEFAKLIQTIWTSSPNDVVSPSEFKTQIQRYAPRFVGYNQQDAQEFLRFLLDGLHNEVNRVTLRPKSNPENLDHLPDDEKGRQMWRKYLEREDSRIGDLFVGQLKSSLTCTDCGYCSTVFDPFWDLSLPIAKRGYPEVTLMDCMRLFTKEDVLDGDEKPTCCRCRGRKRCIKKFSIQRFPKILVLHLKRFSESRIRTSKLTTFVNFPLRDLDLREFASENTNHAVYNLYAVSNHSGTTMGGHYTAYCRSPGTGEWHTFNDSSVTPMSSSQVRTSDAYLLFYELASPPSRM
In short: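 USP2 (dispensed at 5 nM) was pinned with compounds, then DiUb K48 internally quenched fluorescent substrate (dispensed at 100 nM) was added. The buffer was 20 mM Tris pH 8, 2 mM beta-mercaptoethanol and 0.05% CHAPS. Cleavage was read kinetically as rising fluorescence, Ex 525/Em 598.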

[13] = Primary qHTS for small molecule stabilizers of the endoplasmic reticulum resident proteome: Secreted ER Calcium Modulated Protein (SERCaMP) assay (AID 1508630); further: on the % scale 0 is the no-effect control and ±100 the full control effect
In short: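 GLuc-SERCaMP-expressing SH-SY5Y cells, pretreated 16 h with compound, are challenged with thapsigargin to empty ER calcium stores; after 4 h, coelenterazine is added directly to the medium and luminescence is imaged.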

[14] = biological target: Cytochrome P450 2D6 (Homo sapiens) (UniProt P10635); test: Cytochrome P450 family 2 subfamily D member 6 (CYP2D6) small molecule antagonists: luciferase biochemical (cell-free) qHTS assay (AID 1645840; active means well fitted curve in the direction sought with a large enough effect in the repeat runs; an effect the other way counts as inactive or inconclusive; further: series mostly up to about 57 µM; on the % scale 0 is the no-effect control and ±100 the full control effect; nearly all actives have a fitted effect of over 55% in size)
Cytochrome P450 2D6 (Homo sapiens), sequence (P10635 whole entry, looked up): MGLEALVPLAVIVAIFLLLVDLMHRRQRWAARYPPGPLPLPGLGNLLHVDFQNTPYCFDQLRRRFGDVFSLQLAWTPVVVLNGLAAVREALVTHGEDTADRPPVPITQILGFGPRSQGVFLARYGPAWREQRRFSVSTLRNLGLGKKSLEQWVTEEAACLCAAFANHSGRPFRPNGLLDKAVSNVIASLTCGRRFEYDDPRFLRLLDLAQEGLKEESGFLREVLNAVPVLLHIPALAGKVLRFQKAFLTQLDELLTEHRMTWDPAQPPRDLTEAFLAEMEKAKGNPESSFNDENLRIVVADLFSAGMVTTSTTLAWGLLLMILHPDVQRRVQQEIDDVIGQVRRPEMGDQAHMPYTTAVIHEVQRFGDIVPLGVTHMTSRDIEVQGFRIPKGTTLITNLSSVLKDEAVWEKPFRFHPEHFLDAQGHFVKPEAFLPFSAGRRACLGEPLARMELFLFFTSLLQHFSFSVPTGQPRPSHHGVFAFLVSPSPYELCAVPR
In short: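 P450-Glo luminescent screen: recombinant CYP2D6 enzyme–proluciferin substrate mix preincubated with compound 10 min at room temperature, then NADPH regeneration added for 1 h at room temperature. Detection reagent added for 20 min; luciferin light read as relative luminescence units.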

[15] = biological target: Cytochrome P450 2C9 (Homo sapiens) (UniProt P11712); test: Cytochrome P450 family 2 subfamily C member 9 (CYP2C9) small molecule antagonists: luciferase biochemical (cell-free) qHTS assay (AID 1645842; active means well fitted curve in the direction sought with a large enough effect in the repeat runs; an effect the other way counts as inactive or inconclusive; further: series mostly up to about 57 µM; on the % scale 0 is the no-effect control and ±100 the full control effect; nearly all actives have a fitted effect of over 55% in size)
Cytochrome P450 2C9 (Homo sapiens), sequence (P11712 whole entry, looked up): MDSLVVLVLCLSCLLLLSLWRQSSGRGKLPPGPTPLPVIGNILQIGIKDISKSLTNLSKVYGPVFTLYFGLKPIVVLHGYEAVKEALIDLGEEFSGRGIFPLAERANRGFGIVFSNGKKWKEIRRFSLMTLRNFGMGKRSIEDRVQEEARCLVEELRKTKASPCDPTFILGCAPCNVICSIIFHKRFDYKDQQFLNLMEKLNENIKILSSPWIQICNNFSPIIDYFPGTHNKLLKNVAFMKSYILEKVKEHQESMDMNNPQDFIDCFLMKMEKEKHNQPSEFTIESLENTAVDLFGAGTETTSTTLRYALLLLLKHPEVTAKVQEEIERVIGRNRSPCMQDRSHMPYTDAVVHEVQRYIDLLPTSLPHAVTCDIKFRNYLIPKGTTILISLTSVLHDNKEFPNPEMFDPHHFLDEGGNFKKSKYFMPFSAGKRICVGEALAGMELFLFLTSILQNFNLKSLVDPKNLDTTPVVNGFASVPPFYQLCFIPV
In short: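 Luminescence, after 20 min with luciferin detection reagent, reflected CYP2C9 turnover during a 1 h NADPH-driven reaction at 37C. Enzyme-substrate mix contained 0.4% bovine serum albumin and was preincubated with compound 10 min at room temperature.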

[16] = measured here: PEO1 parental Z-AUC

Cc1ccc(NS(=O)(=O)c2cc3c(cc2NC(C)CO)NC(=O)CC3)cc1C (configuration not stated)
inactive: Potency [1] | Potency [2] | outcome [3] | Potency [4]

CCc1c(C(=O)NNC(=O)[C@@H](O)c2cc(F)cc(F)c2)ccc(O)c1C
inactive: Potency [1] | Potency [2] | Potency [5] | Potency [6] | Potency [7] | Potency [4] | Potency [8] | Z-AUC [9] 1.17
1.04: Z-AUC ([9]; measured here: PEO4 Z-AUC)
0.688: Z-AUC [9, 16]

O=C1CCCC2=C1C1(CCCC1)N=C(Nc1nc3ccccc3o1)N2
inactive: Potency [1] | Potency [2] | outcome [3] | Potency [6] | Potency [7] | Potency [4]

NC(=O)c1nc(F)c[nH]c1=O
active: Potency [4] 20.2 µM
inactive: Potency [1] | Potency [2] | Potency [5] | Potency [6] | Potency [7] | Z-AUC [9] -0.413
-0.858: Z-AUC ([9]; measured here: PEO4 Z-AUC)
-0.874: Z-AUC [9, 16]

O=C(NOCCO)c1ccc2cncn2c1Nc1ccc(I)cc1F
0.484: Z-AUC [9, 16]
inactive: Potency [1] | Potency [2] | Potency [5] | Potency [4] | Z-AUC [9] 1.17
0.455: Z-AUC ([9]; measured here: PEO4 Z-AUC)

O=C(Nc1ccc(S(=O)(=O)Nc2nccs2)cc1)c1cc(-c2ccccc2)nc2ccccc12
active: Potency [12] 1.37 µM
inactive: outcome [10] | outcome [11] | Potency [1] | Potency [2] | outcome [3] | Potency [4]

O=C1CCCC2=C1C(c1ncccc1Br)N=C(Nc1nc3ccccc3o1)N2 (configuration not stated)
inactive: Potency [1] | Potency [2] | outcome [3] | Potency [4]

CC(=O)Nc1ccc(C(=O)NC(C)(C)C)cc1
0.805: Z-AUC [9, 16]
inactive: Potency [1] | Potency [2] | Potency [5] | Potency [6] | Potency [7] | Potency [4] | Z-AUC [9] 1.04
0.364: Z-AUC ([9]; measured here: PEO4 Z-AUC)

Cc1cc(I)ccc1Nc1c(C(=O)NOCC2CC2)cc(F)c(F)c1F
inactive: Potency [13] | Potency [4] | Z-AUC [9] 0.467
0.0632: Z-AUC [9, 16]
0.231: Z-AUC ([9]; measured here: PEO4 Z-AUC)
active: Potency [1] 23.1 µM | Potency [2] 18.4 µM | Potency [6] 8.33 µM | Potency [7] 7.42 µM

Cc1[nH]c(/C=C2\C(=O)Nc3ccccc32)c(C)c1CCC(=O)O
inactive: Potency [1] | Potency [2] | Potency [14] | Potency [15] | Potency [6] | Potency [7] | Potency [4]
